Activity calls are given as the source filed them. Rule as the data show it: active = remaining activity below about 50%; inactive = the rest.

This experiment deals with Phospholipase D2 (Homo sapiens) (UniProt O14939). Description: PLD2 inhibitors in cells, cell-based, HEK293, single concentration (AID 602143).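 Also: tested at 200 nM.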 To be noted: HEK293 cellular PLD2 activity, percent of control; active compounds read low.
Sequence of Phospholipase D2 (Homo sapiens) (O14939 whole entry, looked up): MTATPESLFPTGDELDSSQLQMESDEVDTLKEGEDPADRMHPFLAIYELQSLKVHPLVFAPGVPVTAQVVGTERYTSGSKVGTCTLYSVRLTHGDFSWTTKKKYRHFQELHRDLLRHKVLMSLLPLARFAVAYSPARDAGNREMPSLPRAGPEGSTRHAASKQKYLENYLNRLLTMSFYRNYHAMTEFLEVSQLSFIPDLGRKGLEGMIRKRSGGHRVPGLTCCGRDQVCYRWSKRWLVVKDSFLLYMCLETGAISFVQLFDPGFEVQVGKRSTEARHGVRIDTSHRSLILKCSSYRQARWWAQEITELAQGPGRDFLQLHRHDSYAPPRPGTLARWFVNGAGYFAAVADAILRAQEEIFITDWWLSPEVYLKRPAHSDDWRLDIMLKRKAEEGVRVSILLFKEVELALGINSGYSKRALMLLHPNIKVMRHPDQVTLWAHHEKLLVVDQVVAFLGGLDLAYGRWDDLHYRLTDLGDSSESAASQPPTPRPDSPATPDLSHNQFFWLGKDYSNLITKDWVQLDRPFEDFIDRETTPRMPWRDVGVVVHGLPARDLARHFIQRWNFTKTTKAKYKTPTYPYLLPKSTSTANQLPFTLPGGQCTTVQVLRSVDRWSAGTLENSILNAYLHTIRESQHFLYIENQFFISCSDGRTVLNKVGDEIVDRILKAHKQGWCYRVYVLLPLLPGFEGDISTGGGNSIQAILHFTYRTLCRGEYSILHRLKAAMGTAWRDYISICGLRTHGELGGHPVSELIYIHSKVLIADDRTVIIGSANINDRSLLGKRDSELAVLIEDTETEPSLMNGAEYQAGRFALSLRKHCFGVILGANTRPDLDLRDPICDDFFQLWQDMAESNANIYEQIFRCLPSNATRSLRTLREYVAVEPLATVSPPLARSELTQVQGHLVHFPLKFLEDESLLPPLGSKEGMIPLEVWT
Sequence of Phospholipase D2 (Homo sapiens) (O14939 whole entry, looked up): as above
A word on the remaining activity: it is the signal under treatment as a percentage of the control signal. `O=c1[nH]c2ccccc2n1C1CCN(CCNS(=O)(=O)c2ccc(Cl)cc2)CC1`: the remaining activity is 115% (inactive). Then `O=C(c1ccc(Cl)cc1)N1CCC(n2c(=O)[nH]c3cc(Cl)ccc32)CC1`, with 60.2% (inactive); and `CC(C)[C@@H](CN1CCC(n2c(=O)[nH]c3ccccc32)CC1)NC(=O)c1ccc(F)cc1`, with 82% (inactive). Then `O=C(NCCN1CCC2(CC1)CNc1ccccc12)C1CC1c1ccccc1` (configuration not stated), with 91.2% (inactive); and `Cc1cc(C)c(S(=O)(=O)NCCN2CCC(n3c(=O)[nH]c4ccccc43)CC2)c(C)c1`, with 98.8% (inactive).

For `C[C@@H](CN1CCC(n2c(=O)[nH]c3ccccc32)CC1)NC(=O)c1cc2ccccc2[nH]1`, the remaining activity was 0.434% (active). With `Cn1c(=O)n(C2CCN(CCNC(=O)c3ccc4ccccc4c3)CC2)c2ccccc21`, the remaining activity was 52.7% (inactive). Then `O=C(NCCN1CCC2(CC1)CNc1ccccc12)c1ccc2ccccc2c1`, with 61.8% (inactive); and `O=C(NCCN1CCC(c2nc3ccccc3[nH]2)CC1)c1ccc2ccccc2c1`, with 95.1% (inactive). Regarding `COc1cccc(C(=O)NCCN2CCC(n3c(=O)[nH]c4ccccc43)CC2)n1`, the remaining activity is 72.5% (inactive). On to `O=C(NCCN1CCN(c2ncccn2)CC1)c1ccc2ccccc2c1`, for which the remaining activity was 90.4% (inactive). Then `COc1cccc(N2CCN(CCNC(=O)c3ccc(C(F)(F)F)cc3)CC2)c1`, with 98.3% (inactive); and `O=C(NCCN1CCC(n2c(=O)[nH]c3ccccc32)CC1)c1ccccc1-c1ccccc1`, with 83.4% (inactive). Then `C[C@@H](CN1CCC(n2c(=O)[nH]c3ccccc32)CC1)NC(=O)c1cc2cc(F)ccc2[nH]1`, with 0.758% (active); and `CN1CCC2(CCN(CCNC(=O)[C@H]3C[C@@H]3c3ccccc3)CC2)C1=O`, with 102% (inactive).

For the compound `O=C(NCCN1CCC(n2c(=O)[nH]c3ccccc32)CC1)c1ccc(Cc2ccccc2)cc1`, the remaining activity is 72.9% (inactive). Then `Cc1ccc(C(=O)N[C@@H](C)CN2CCC(n3c(=O)[nH]c4ccc(F)cc43)CC2)cc1`, with 64% (inactive). Then `COc1cccc(N2CCN(CCNC(=O)c3ccc(C)cc3)CC2)c1`, with 97.6% (inactive). Then `O=C(NCCN1CCC2(CCc3ccccc32)CC1)c1ccc2ccccc2c1`, with 124% (inactive). With `COc1cccc(N2CCN(CCNC(=O)c3ccc4ccccc4c3)CC2)c1`, the remaining activity is 77.4% (inactive). Then `C[C@@H](CN1CCC(n2c(=O)[nH]c3ccccc32)CC1)NC(=O)c1ccc(Cl)c(Cl)c1`, with 76.3% (inactive); and `O=C(NCCN1CCC(n2c(=O)[nH]c3ccccc32)CC1)Nc1cccc(OC(F)(F)F)c1`, with 111% (inactive); and `O=C(NCCN1CCN(c2ccncc2)CC1)c1ccc(Cl)cc1`, with 116% (inactive). Then `CN(C)c1cccc2c(S(=O)(=O)NCCN3CCC(n4c(=O)[nH]c5ccccc54)CC3)cccc12`, with 112% (inactive); and `CS(=O)(=O)NCCN1CCC(n2c(=O)[nH]c3ccccc32)CC1`, with 96.5% (inactive); and `O=C(N[C@@H](Cc1ccccc1)CN1CCC(n2c(=O)[nH]c3ccccc32)CC1)c1ccc(F)c(F)c1`, with 124% (inactive). Then `O=C(NCCN1CCC2(CC1)CCN(c1ccccc1)C2=O)c1cnc2ccccc2c1`, with 42.3% (active); and `C[C@@H](CN1CCC2(CC1)CN(S(C)(=O)=O)c1ccccc12)NC(=O)c1cnc2ccccc2c1`, with 136% (inactive); and `C[C@@H](CN1CCC2(CC1)CCN(C)C2=O)NC(=O)c1cnc2ccccc2c1`, with 113% (inactive). Take `Cc1cccc(NC(=O)NCCN2CCC(n3c(=O)[nH]c4ccccc43)CC2)c1`: the remaining activity is 111% (inactive). To `O=C(CCc1ccccc1)NCCN1CCC(n2c(=O)[nH]c3ccccc32)CC1` belongs 80.7% (inactive); to `O=C(NCCN1CCC(n2c(=O)[nH]c3ccccc32)CC1)N1c2ccccc2C=Cc2ccccc21`, 66.5% (inactive); to `O=C(NCCN1CCN(c2ccccn2)CC1)c1ccc(F)cc1`, 101% (inactive). To `C[C@@H](CN1CCC(n2c(=O)[nH]c3ccccc32)CC1)NC(=O)c1cc2ccccc2s1` belongs 38.6% (active); to `O=C(NCCN1CCC(n2c(=O)[nH]c3ccccc32)CC1)C1CCCCCCCCCC1`, 81.3% (inactive); to `Cc1ccc(C(=O)NCCN2CCC(n3c(=O)[nH]c4cc(Br)ccc43)CC2)cc1`, 21.8% (active). Then `COc1ccc(S(=O)(=O)NCCN2CCC(n3c(=O)[nH]c4ccccc43)CC2)cc1`, with 127% (inactive).
